Screening data from PubChem BioAssay.
In the library only some 1.6% were active in any assay of this set; here they are far more common.
KCNQ2 inh – blocks the rat KCNQ2 potassium channel. 310,000 tested, 1.1% active. B-score at 10 µM. CHO-K1 KCNQ2, FluxOR thallium flux, 20 min; active compounds read low. O88943;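 active = fluorescence ratio B-score at most minus 3 library SDs, with starting brightness B-score within 2 library SDs, cut at about -5.5 in these data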
KCNQ2 enhance – enhances the rat KCNQ2 potassium channel; O88943; CHO-K1 KCNQ2, FluxOR thallium flux fluorescence; active compounds read high; B-score at 10 µM; 310,000 tested, 0.54% active;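 active = fluorescence ratio B-score at least 3 SD of library B-scores, with initial fluorescence B-score within 3 of them, cut at about 5.3 in these data; same plate scores as AID 2156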;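 also: B-score of peak minus minimum over baseline fluorescence ratio after K+ and Tl+ stimulus; positive B-score means potentiation of KCNQ2 with more thallium influx and brighter signal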
Kir21 conf inh – confirmation of mouse Kir2.1 potassium channel inhibitors; shares compounds with KCNQ2 enhance; 2,300 tested, 41% active; Tl flux remaining, % of negative control (active compounds read low), % at 10 µM; Kir2.1-expressing cells, FluxOR thallium flux fluorescence; active compounds read low;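 active = Primary-screen hit whose thallium flux fell at least 3 control SD below untreated wells in both duplicates, with normal baseline fluorescence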;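 also: 0% = blank wells without stimulus and 100% = stimulated no-compound controls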
HEK293 Tl flux – counter-screen for Kir2.1 inhibitors: effect in parental HEK293 cells; 2,300 tested, 19% active; FluxOR thallium flux fluorescence; 0% = unstimulated blank wells; AID 2105; shares compounds with KCNQ2 enhance; FluxOR signal as % of negative control (100 = no effect), % at 10 µM;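 active = dye signal at least 3 control SD above or below untreated wells in both duplicates, raw fluorescence within 3, either direction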;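 also: percent is based on the flux ratio of peak minus minimum fluorescence over baseline F0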
CHO-K1 ctr – parental CHO-K1 activity in KCNQ2 potentiator counter-screen; parental CHO-K1 cells, FluxOR thallium flux fluorescence; zero = vehicle mean+3SD, 100% = vehicle-minus-blank window; 1,200 tested, 43% active; shares compounds with KCNQ2 enhance; activity increase over 3SD of controls, % at 10 µM; AID 2282;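 active = signal rise of at least 3 SD above the untreated control mean, in both duplicate wells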;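 also: counter screen of KCNQ2 potentiator hits so any rise reflects channel-independent effects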
KCNQ1 sel pot – selectivity of KCNQ2 potentiators: effect on human KCNQ1; shares compounds with KCNQ2 enhance; CHO KCNQ1 stable, FluxOR thallium flux fluorescence; beyond 3SD, as % of vehicle-control signal; activation over 3SD threshold, % at 10 µM; 1,200 tested, 28% active;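 active = fluorescence ratio rise of at least 3 SD of vehicle wells above their mean, in both replicate wells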;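 also: 0% = vehicle mean plus 3 SD and 100% = vehicle minus unstimulated blank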
KCNQ2 pot conf – confirmation of rat KCNQ2 potassium channel potentiators; shares compounds with KCNQ2 enhance; CHO-KCNQ2 cells, FluxOR thallium flux fluorescence; potentiation, less the hit threshold, % at 10 µM; 1,200 tested, 68% active; AID 2287;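 active = fluorescence ratio rising 3 SD or more over the vehicle control mean in both replicates, plus primary screen hit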;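 also: peak minus minimum thallium fluorescence divided by baseline after K/Tl stimulus; 0% = vehicle mean plus 3 SD and 100% = vehicle minus unstimulated blank difference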
Kir2-1 sel – tests whether KCNQ2 potentiators also affect mouse Kir2.1; shares compounds with KCNQ2 enhance; HEK293 Kir2.1, FluxOR thallium flux fluorescence; activity over 3SD threshold, % at 10 µM; 1,200 tested, 2% active;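 active = fluorescence ratio rise of at least 3 SD above the vehicle-control mean, seen in both replicates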;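 also: 0% = vehicle mean plus 3 SD and 100% = vehicle minus no-stimulus blank window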
KCNQ2 W236L MoA – KCNQ2 potentiators acting on retigabine-insensitive rat KCNQ2 W236L mutant; CHO KCNQ2-W236L, automated patch clamp current; shares compounds with KCNQ2 enhance; current increase over 3SD of negative controls (%), active compounds read high, % at 25 µM; 940 tested, 10% active;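 active = current increase at least 3 SD of the untreated controls above them in both duplicate recordings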
Target sequence (O88943 whole entry W236L, looked up): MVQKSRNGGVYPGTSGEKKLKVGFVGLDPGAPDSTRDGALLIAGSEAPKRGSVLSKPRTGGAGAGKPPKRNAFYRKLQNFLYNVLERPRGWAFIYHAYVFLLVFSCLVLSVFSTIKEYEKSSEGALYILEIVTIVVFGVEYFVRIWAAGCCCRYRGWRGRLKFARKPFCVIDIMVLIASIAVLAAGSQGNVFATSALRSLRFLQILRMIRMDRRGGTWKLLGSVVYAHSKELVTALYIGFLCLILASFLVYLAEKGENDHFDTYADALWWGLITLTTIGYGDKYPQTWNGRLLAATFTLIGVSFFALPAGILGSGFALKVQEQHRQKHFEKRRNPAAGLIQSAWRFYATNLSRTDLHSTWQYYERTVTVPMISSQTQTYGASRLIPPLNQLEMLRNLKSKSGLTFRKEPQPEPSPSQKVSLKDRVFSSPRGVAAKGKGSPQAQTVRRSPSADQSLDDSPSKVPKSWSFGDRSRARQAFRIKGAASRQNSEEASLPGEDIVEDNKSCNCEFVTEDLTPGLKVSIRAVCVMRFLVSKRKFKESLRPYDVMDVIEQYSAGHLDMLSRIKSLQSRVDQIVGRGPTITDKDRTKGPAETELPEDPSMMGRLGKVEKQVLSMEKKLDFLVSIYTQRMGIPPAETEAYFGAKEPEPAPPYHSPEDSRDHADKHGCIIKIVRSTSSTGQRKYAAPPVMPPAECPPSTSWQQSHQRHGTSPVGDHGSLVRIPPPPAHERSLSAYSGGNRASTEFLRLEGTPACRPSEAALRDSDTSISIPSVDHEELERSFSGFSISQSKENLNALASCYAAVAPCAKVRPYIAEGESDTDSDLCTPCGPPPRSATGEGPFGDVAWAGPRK
* hit, by the source's call; i = inactive; · = not tested or not shown.

SMILES	KCNQ2 inh	KCNQ2 enhance	Kir21 conf inh	HEK293 Tl flux	others
COc1ccc(OCc2cc(C(=O)N3CCOCC3)no2)c(Cl)c1	i	·	·	·
CCOC(=O)c1c(NC(=O)c2ccco2)sc2c1CCCC2	i	0.59	·	·
Cc1cc2nnc(SCC(=O)NCc3cccs3)n2c2ccccc12	i	·	·	·
Cc1ccc(C(=O)NC2(O)C(=O)c3ccccc3C2=O)cc1C	i	5.7*	i	i	CHO-K1 ctr=-25;KCNQ1 sel pot=-13;KCNQ2 pot conf=-6;Kir2-1 sel=-36;KCNQ2 W236L MoA=22%*
O=C(COC(=O)CCC(=O)c1cccs1)Nc1ccccc1[N+](=O)[O-]	i	2.4	·	·
COc1cc(CNCCc2ccccc2)cc(Br)c1OCC(=O)Nc1ccccc1C	-7.1*	-7.1	55%*	i
C/C(=N\NC(=O)Cn1cc([N+](=O)[O-])cn1)c1ccc(O)cc1	i	0.18	·	·
COc1ccc(C(O)(CCC(C)C)C(CN2CCOCC2)c2ccc(Cl)cc2)cc1 (stereo not given)	i	6.4*	i	i	CHO-K1 ctr=-24;KCNQ1 sel pot=46*;KCNQ2 pot conf=-4;Kir2-1 sel=-30
CCCC(=O)c1c(NC(C)C)cc(C)oc1=O	i	·	·	·
CC(=O)N1CCOc2ccc(S(=O)(=O)NCCc3ccc(C)cc3)cc21	i	·	·	·
CN1CCN(CC#CCn2c3ccccc3c3ccccc32)CC1	i	·	32%*	i
Cc1cc(C)n2nc(SCC(=O)NC3CCCC(C)C3C)nc2n1 (stereo not given)	i	·	·	·
COc1ccc(-c2cc(C(=O)Nc3ccc(Cl)cc3Cl)c3ccccc3n2)cc1OC	i	·	·	·
Cc1ccc(NS(=O)(=O)c2ccc3[nH]c(=O)[nH]c3c2)c(C)c1	i	·	·	·
COc1ccc2nc(NC(=O)Nc3cccc4ccccc34)sc2c1	i	·	·	·
CCc1cc(C(=O)N/N=C/c2ccc(OC)cc2)c2ccccc2n1	i	0.02	·	·
NS(=O)(=O)c1ccc(CCNC(=O)CN2CCC(Cc3ccccc3)CC2)cc1	i	0.06	·	·
CCCCCCCC(=O)N/N=C/c1ccco1	i	11*	i	i	CHO-K1 ctr=0.0*;KCNQ1 sel pot=2.6*;KCNQ2 pot conf=59*;Kir2-1 sel=-37;KCNQ2 W236L MoA=i
O=[N+]([O-])c1c(Nc2ccccc2O)cc(Cl)c2nonc12	-16*	-16	71%*	46%*
O=C(CN1C(=O)S/C(=C\c2ccccc2F)C1=O)NC1C=CS(=O)(=O)C1 (stereo not given)	i	·	·	·
COc1ccc(NC(=O)CSc2nccn2Cc2ccco2)cc1OC	i	·	·	·
Cc1ccc(OCCOCCN2CCN(C)CC2)c(C(C)(C)C)c1	i	0.05	·	·
C=CCN(C(=O)c1csnn1)C(C(=O)NCc1ccc(F)cc1)c1cccs1 (stereo not given)	i	·	·	·
CO/N=C/C(C#N)=C/c1cc(C(=O)c2ccccc2)cn1C	i	1.5	·	·
Cc1ccc(S(=O)(=O)N(C)c2c(C)ccc(S(=O)(=O)N3CCN(C)CC3)c2C)cc1	i	·	·	·
SMILES	KCNQ2 inh	KCNQ2 enhance	Kir21 conf inh	HEK293 Tl flux	others
Cc1ccc(C(CCNC(C)c2cccs2)c2ccco2)cc1 (stereo not given)	i	·	36%*	i
COc1cccc(C(CNC(=O)C(c2ccccc2)c2ccccc2)N(C)C)c1 (stereo not given)	i	·	·	·
CN1CCN(S(=O)(=O)c2cccc(C(=O)Nc3cc(C(F)(F)F)ccc3N3CCCC3)c2)CC1	i	·	·	·
CN1N=C2c3ccccc3CCC2C1c1ccc(Cl)cc1 (stereo not given)	i	·	·	·
CC(NC(=O)C1CCCC1)c1ccc(Br)cc1 (stereo not given)	i	7.1*	i	i	CHO-K1 ctr=-21;KCNQ1 sel pot=28*;KCNQ2 pot conf=9.0*;Kir2-1 sel=-28;KCNQ2 W236L MoA=i
Cn1c(SC(C(=O)Nc2ccc(F)cc2)c2ccccc2)nc2ccccc21 (stereo not given)	i	1.3	·	·
Cc1ccc(CNCC(O)(c2ccccc2)c2ccc(F)cc2)cc1 (stereo not given)	i	·	·	·
CN(C)c1ccc(C(=O)c2ccccc2C(=O)O)c(O)c1	i	0.86	·	·
Cc1ccc2nc(NC(=O)c3ccco3)sc2c1	i	0.98	·	·
O=C(NCc1cn2ccsc2n1)c1cccc(C(F)(F)F)c1	i	·	·	·
CSc1nnc(NC(=O)c2nc(S(=O)(=O)Cc3ccccc3F)ncc2Cl)s1	i	10*	·	·	CHO-K1 ctr=-16;KCNQ1 sel pot=-13;KCNQ2 pot conf=50*;Kir2-1 sel=-54;KCNQ2 W236L MoA=18%*
COc1ccc(C2NC3=C(CCC3)C3(C#N)C4(N=C(N)C23C#N)OCCO4)cc1 (stereo not given)	i	·	·	·
O=C(N/N=C/c1ccccn1)c1cc(-c2ccccc2)nc2ccccc12	i	11*	i	i	CHO-K1 ctr=222*;KCNQ1 sel pot=81*;KCNQ2 pot conf=13*;Kir2-1 sel=-27;KCNQ2 W236L MoA=i
CC1=C(C(=O)OCC2CCCCC2)C(c2ccc(O)cc2)NC(=O)N1 (stereo not given)	i	1.7	·	·
COC(=O)Cn1c(C(O)c2ccccc2)nc2ccccc21 (stereo not given)	i	0.01	·	·
NC(=O)c1sc2nc(N3CCCCC3)c3c(c2c1N)CCCC3	i	6.7*	i	i	CHO-K1 ctr=10*;KCNQ1 sel pot=-12;KCNQ2 pot conf=-5;Kir2-1 sel=-29;KCNQ2 W236L MoA=i
Cc1ccc(S(=O)(=O)N2CCN(C(=O)CC(C)n3nc(C)c(Cl)c3C)CC2)cc1C (stereo not given)	i	·	·	·
CCOC(=O)/C=C1\SCC(=O)N1CC(=O)Nc1cccc(F)c1	i	·	·	·
O=C(NNc1ncc(C(F)(F)F)cc1Cl)c1ccc(Cl)c(Cl)c1	i	12*	i	i	CHO-K1 ctr=-12;KCNQ1 sel pot=-19;KCNQ2 pot conf=1.2*;Kir2-1 sel=-30;KCNQ2 W236L MoA=6.1%*
COc1ccc(NC(=O)CSCC(=O)Nc2cc(Cl)ccc2N2CCOCC2)cc1	i	4.7	·	·
Cc1ccc(NC(=O)CN(C)C(=O)c2ccccc2OCc2c(C)noc2C)cc1	i	·	·	·
COc1ccc(CC(=O)Nc2ccccc2N2CCCCC2)cc1OC	i	·	i	78%*
Cn1ccnc1C1CCCCN1C(=O)c1cc(COc2ccc(F)cc2F)on1 (stereo not given)	i	·	·	·
CCN(CCNCC(O)COCc1ccc(Cl)cc1)c1cccc(C)c1 (stereo not given)	i	·	36%*	i
O=C(CN1CCC(Cc2ccccc2)CC1)NCCc1ccc(F)cc1	i	16*	·	·	CHO-K1 ctr=69*;KCNQ1 sel pot=-19;KCNQ2 pot conf=56*;Kir2-1 sel=-90;KCNQ2 W236L MoA=i
Cc1csc(NC(=O)c2cc3c(s2)CCCCC3)n1	i	1.3	·	·
O=C1CC(NS(=O)(=O)c2cccnc2)CN1c1cccc(F)c1 (stereo not given)	i	·	·	·
